# PINK1 modulator: A Quantitative High throughput Screen to Identify Chemical Modulators of PINK1 Expression. PINK1 immunofluorescence, high-content cytometry, 24 h. Potency, µM (doses to about 76.6 µM), for inactives: at the highest dose activation (PINK1 increase), usual class: activators. 410,000 compounds, 0.2% hits. AID 624263, 2012; active = well fitted activation curve with a large enough effect; inconclusive = small, poorly fitted or top-dose-only effect; cell line not stated here; also: % of control where 0% means no effect; nearly all actives have a fitted effect of over 65% in size
#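 Stable cell line, 250 cells/well, 12 h attachment; compounds pinned at 5 concentrations, 24 h; CCCP control. Fixed with nuclear dye, primary antibodies 12 h at 10 degrees C, secondary plus cell stain; laser-scanning cytometer read.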
# PTAP TSG101 blk: qHTS Assay for Iinhibitors of HIV-1 Budding by Blocking the Interaction of PTAP/TSG101. Potency, µM (titrated, usually from 115 µM), inactives show at the highest dose activity change, negative = inhibition, actives largely listed as inhibitors. Tumor susceptibility gene 101 protein (Homo sapiens), Q99816. 340,000 tested, under 10 active. Fluorescence polarization, FITC-PTAP peptide / Tsg101 binding. AID 493005, 2010; active = well fitted inhibition curve with a large enough effect in the main read-out, with a control signal flat, not every such curve was filed as active; inconclusive = small, poorly fitted or top-dose-only effect, or effect the other way, or a change in a side signal; inactive = no such curve, though single readings can be large or run the other way; also: % of control where 0% means no effect
# Target sequence (Q99816 whole entry, looked up): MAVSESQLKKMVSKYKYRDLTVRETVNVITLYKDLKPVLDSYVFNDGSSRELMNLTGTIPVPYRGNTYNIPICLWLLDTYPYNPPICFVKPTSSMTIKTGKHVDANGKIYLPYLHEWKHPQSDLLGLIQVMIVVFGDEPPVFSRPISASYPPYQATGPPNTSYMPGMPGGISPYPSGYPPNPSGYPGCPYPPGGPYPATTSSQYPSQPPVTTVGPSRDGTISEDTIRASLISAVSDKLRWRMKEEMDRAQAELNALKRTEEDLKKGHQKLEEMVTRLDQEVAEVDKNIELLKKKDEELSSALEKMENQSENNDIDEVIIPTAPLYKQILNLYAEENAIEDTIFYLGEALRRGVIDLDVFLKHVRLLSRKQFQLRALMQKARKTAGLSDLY
#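 FP read-out: FITC-PTAP peptide, 50 nM final, binding Tsg101 binding domain, 10 uM final; 20 min, r.t.; 10 mM HEPES pH 7.5, 0.15 M NaCl, 0.01% Tween 20, 3 mM EDTA, 0.1 mM TCEP.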
# SW480 rerep: A quantitative high throughput screen for small molecules that induce DNA re-replication in SW480 colon adenocarcinoma cells | SW480 DNA re-replication, Hoechst DNA content imaging, 48 h | Potency, µM (series often up to 46.1 µM), for inactives: at the top dose re-replication activation, usual class: activators | 340,000 compounds, 1.8% hits | AID 624297, 2012; also: % of control where 0% means no effect; nearly all actives have a fitted effect of over 55% in size
#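 Per well, 250 cells were exposed to pinned compound for 48 hr. Nuclear DNA was visualised with Hoechst (40 min, 37 C) and total object intensity recorded by fluorescence scanning.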
# KB-V1 MDR tox: qHTS assay for MDR1-selective chemotherapeutics: Primary screen using the drug-selected MDR subline cells KB-V1; KB-V1 MDR cells viability, CellTiter-Glo, 72 h; Potency, µM (series often up to 46.1 µM), hits mostly cytotoxic; AID 1347076, 2019; 400,000 compounds, 3.4% hits; also: % is scaled to controls: 0 for no effect and ±100 for the full control effect; nearly all actives have a fitted effect of over 60% in size
#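 KB-V1 cells (P-gp-expressing MDR subline of KB-3-1) in phenol-red-free DMEM with 10% FBS were exposed to library compounds over a concentration series for 72 h at 37 degrees C. Viability read by CellTiter-Glo luminescence; concentration-effect curves fitted after normalization.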
# MCF10A rerep: A quantitative high throughput screen for small molecules that induce DNA re-replication in MCF 10a normal breast cells. MCF 10A DNA re-replication, Hoechst nuclear intensity, 48 h. Potency, µM (doses to about 46.1 µM), for the others: top-dose activity, positive = re-replication, usual class: activators. 350,000 compounds, 2.9% hits. AID 624296, 2012; also: % of control where 0% means no effect; nearly all actives have a fitted effect of over 50% in size
# KB-3-1 tox: qHTS assay for MDR1-selective chemotherapeutics: Primary screen using the parental adenocarcinoma cell KB-3-1; 400,000 compounds, 1.4% hits; Potency, µM (titrated, usually from 46.1 µM), actives largely listed as cytotoxic; AID 1347075, 2019; KB-3-1 viability, CellTiter-Glo ATP luminescence, 72 h; also: % is scaled to controls: 0 for no effect and ±100 for the full control effect; nearly all actives have a fitted effect of over 60% in size
#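 Parental KB-3-1 adenocarcinoma cells in phenol-red-free DMEM with 10% FBS were pin-treated with compounds at several concentrations, incubated 72 h at 37 °C, and viability read by CellTiter-Glo luminescence; concentration-effect curves were fitted after normalization.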
# * marks the source's active call; other numbers are inactive results; i = inactive; u = inconclusive; x = no result shown; [ ] = remark or other dose. In the library only some 6.8% were active in any assay of this set; here they are far more common. Unless noted, calls follow the shape of the dose curve; as a rule, active = well fitted curve in the direction sought with a large enough effect; inconclusive = small, poorly fitted or top-dose-only effect, or another doubt; inactive = no such curve, though single readings can be large; an effect the other way counts as inactive or inconclusive. Potency is read from the fitted curve at half-maximal effect.
SMILES,PINK1 modulator,PTAP TSG101 blk,SW480 rerep,KB-V1 MDR tox,MCF10A rerep,KB-3-1 tox
COc1ccc2ccccc2c1/C=N/NC(=O)c1cccc(C)c1,5%,-5%,-6%,i,u,i
Cc1ccn2c(NC3CCCCC3)c(-c3cccc(SC4CCCCC4)c3)nc2c1,20µM*,6%,u,u,u,u
CN(C)c1ccc(-c2nc3cnccn3c2Nc2ccc3c(c2)OCCO3)cc1,-1%,-2%,-18%,i,18µM*,i
CCN1/C(=C/c2cc[n+](C)cc2)C=Cc2cc(C)ccc21,10µM*,1%,-8%,i,3%,2.9µM*
Cc1nn(Cc2ccccc2)c(C)c1NC(=O)CSc1nc2sc3c(c2c(=O)n1C)CCC3,15%,-2%,-7%,u,1%,9.2µM*
Cc1ccc(C2CC(C(F)(F)F)n3nc(C(=O)NCc4c(C)nn(C)c4C)c(Cl)c3N2)cc1 (centres undefined),3%[38.3 µM],0%,-1%,5.8µM*,2%,21µM*
O=c1c2c3nc4ccccc4nc3n(/N=C/c3ccccn3)c2ncn1-c1ccccc1,1%,-2%,23µM*,u,3.3µM*,i
COC(=O)c1sc(N2C(=O)C(O)=C(C(=O)c3ccc(C)o3)C2c2ccco2)nc1C (centres undefined),-1%,6%,-10%,u,3%,i
CC(C)CC1=C/C(=C/c2ccc(-c3ccccc3)o2)C(=O)O1,-1%,-1%,2%,i,26µM*,i
COc1ccccc1CNc1cc(CSc2ccc(Cl)cc2)nc(C)n1,u,-4%,10%,15µM*,u,u
C=C1C=C(C)n2ncc(C(=O)Nc3ccc(NC(C)=O)c(Cl)c3)c2N1,0%,x,x,i,x,u
Cc1ccc(C(=O)Nc2cccc(-c3nc(CNC(=O)c4ccc5ccccc5n4)c(C)o3)c2)s1,0%,x,x,x,x,x
COc1ccc(C)cc1NS(=O)(=O)c1ccc2c(c1)CCCN2C(C)=O,-1%,x,x,i,x,i
O=C1CN(CCN2CC(=O)N(Cc3ccccc3)C(=O)C2)CC(=O)N1Cc1ccccc1,1%,x,x,i,x,i
O=C(COC(=O)c1ccccc1NS(=O)(=O)c1cccs1)NCC12CC3CC(CC(C3)C1)C2,u,-1%,-2%,15µM*,u,i
Cc1ccc(N2C(=O)C3C4C=CC(CNC(=S)Nc5cccc(Cl)c5)(O4)C3C2=O)cc1 (centres undefined),7%,-3%,u,12µM*,20%,i
CCc1nc(C)cc2c1sc1ccccc12,0%,-3%,u,i,u,i
CCCN1C(=O)c2[nH]nc(-c3ccccc3O)c2C1c1cccc(OCc2ccccc2)c1 (centres undefined),27%,x,x,u,x,u
Cc1ccc(Cl)cc1NC(=O)C(NS(=O)(=O)c1cccc2nsnc12)c1ccccc1 (centres undefined),0%,x,x,i,x,i
CCn1c(C)cc(C(=O)CSc2nnc(-c3ccco3)o2)c1C,9%,-8%,6.5µM*,u,21%,i
O=C(c1ccc(S(=O)(=O)c2ccccc2)cc1)N1CCc2ccccc2C1,-1%,0%,-4%,18µM*,4%,i
O=C(Nc1ccc(Br)cc1)c1cc(S(=O)(=O)NC2CCCC2)ccc1F,2%,x,x,u,x,21µM*
Cc1ccc(C2=CC(C)(c3ccc(C)cc3)Nc3nc(C(F)(F)F)nn32)cc1 (centres undefined),11%,-2%,1%,u,6%,i

# Screens: PubChem, National Center for Advancing Translational Sciences (NCATS)
